# Data from PubChem BioAssay (NCI).
# Where “and” joins values, the source holds several entries; their conditions need not be identical. Identical values can stand only once. About 79,000 compounds went through this panel and 15% of them were active in at least one assay; those are over-represented in the sample as a whole. Values without a mark were called inactive. Calls of active or inactive are those of the source. No stated cut-off is given here; in the data, active means growth inhibition above about 70%; inactive means the rest.
# Assays:
# [1] = NCI Yeast Anticancer Drug Screen. Data for the rad50 strain (AID 155);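 further: 0% = growth of vehicle-only cultures of the same strain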; conditions: S. cerevisiae rad50 strain growth inhibition, stronger effect = higher value; at 50.0 µM unless noted
# Summary of the method: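 A DNA repair-deficient yeast mutant serves as the test organism; compound-induced growth inhibition is calculated against vehicle-treated cells.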
# [2] = NCI Yeast Anticancer Drug Screen. Data for the mec2-1 strain (AID 157); conditions: S. cerevisiae mec2-1 strain, stronger effect = higher value; at 50.0 µM unless noted
# Summary of the method: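 Test agents were screened against the mec2-1 yeast strain, with defined DNA repair or cell cycle alteration. Growth was scored as inhibition against vehicle-only controls.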
# [3] = NCI Yeast Anticancer Drug Screen. Data for the sgs1 mgt1 strain (AID 161);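 further: 0% = growth of cultures given vehicle only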; conditions: S. cerevisiae sgs1 mgt1 strain, stronger effect = higher value; at 50.0 µM unless noted
# Summary of the method: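 Genetically altered yeast, compound exposure, growth inhibition relative to vehicle.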
# [4] = NCI Yeast Anticancer Drug Screen. Data for the cln2 rad14 strain (AID 165);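 further: 0% = growth equal to vehicle treated cultures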; conditions: S. cerevisiae cln2 rad14 strain, stronger effect = higher value; at 50.0 µM unless noted
# Summary of the method: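 Growth of compound-exposed yeast (cln2 rad14 genotype) measured and expressed as inhibition relative to vehicle.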
# [5] = NCI Yeast Anticancer Drug Screen. Data for the bub3 strain (AID 167); conditions: S. cerevisiae bub3 mutant strain, stronger effect = higher value; at 50.0 µM unless noted
# Summary of the method: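 Inhibition values come from growth of compound-treated mutant yeast normalised to vehicle-treated controls.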
# [6] = NCI Yeast Anticancer Drug Screen. Data for the mlh1 rad18 strain (AID 175); conditions: S. cerevisiae mlh1 rad18 strain growth inhibition, stronger effect = higher value; at 50.0 µM unless noted
# Summary of the method: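 In this whole-cell yeast screen, a strain with altered DNA damage repair is challenged with compound, and its growth is measured against matched vehicle-treated controls.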
Structure (SMILES),growth inhibition [1],growth inhibition [2],growth inhibition [3],growth inhibition [4],growth inhibition [5],growth inhibition [6]
CCCC(C)C(C(=O)OCC)C(=O)OCC (centres undefined),2.6% and -5.35%,-14.5% and -5.6%,-9.85% and 10.9%,21.5% and -17.4%,-11.3% and -14%,-15.3% and -7.4%
CC1=C(CCC(=O)O)c2cc3nc(cc4[nH]c(cc5[nH]c(cc1n2)c(C)c5C1CC1C(=O)O)c(C)c4C1CC1C(=O)O)C(C)=C3CCC(=O)O (centres undefined),0.35%,22.4%,30.3%,-0.6%,13.2%,25.1%
C/C(=C\c1ccc(N(C)C)cc1)c1ccncc1,63.3%,38.9%,68.5%,34.8%,86.7% (active),48.2%
Cc1ccc(C(C)C)cc1NC(=O)c1ccc([N+](=O)[O-])cc1,-5.15%,16.4%,16.9%,-5.8%,2.6%,21.6%
CCOC(=O)c1[nH]c(=O)[nH]c(=O)c1[N+](=O)[O-],0.4%,-3.75%,7.15%,3.4%,-11.9%,-2.3%
c1cc(-c2ncc[nH]2)ccn1,-6.9%,-12.2%,-4.25%,-4.05%,6.1%,-8.2%
CC(C)(CN1CCCCC1)C(=O)CC(SCCN)c1ccc(Cl)cc1 (centres undefined),27.8%,0.65%,47.3%,31.2%,46.9%,23.8%
Nc1ncnc2c1ncn2C1OC(CO)C(NC(=O)C(N)Cc2ccccc2)C1O (centres undefined),7.2%,-4.7%,-2.8%,-32.3%,2.15%,-9.5%
CC(=O)OCCOc1ccc2c(c1)OCO2,3.2%,-1.2%,4.95%,-23.6%,-1.75%,30.7%
CN(Cc1ccc(Cl)cc1)N=Nc1ccc(C(=O)O)cc1,-5.5%,4.4%,24.7%,25.8%,16.6%,24.6%
CC(N)(CC(O)(C(F)(F)Cl)C(F)(F)Cl)C(=O)O (centres undefined),-48.1%,-37.7%,-33.4%,-9.25%,-13.7%,-28.8%
Cc1ccc([N+](=O)[O-])cc1NC(=O)N(Cc1ccccc1)Cc1ccccc1,8.7%,1.5%,10.8%,9.4%,17.3%,-0.05%
NC(CC(=O)c1ccccc1NC=O)C(=O)O (centres undefined),8.85%,-1.4%,-9.95%,-48.6%,-0.95%,3.25%
C=C(C)[C@H]1CC(=O)[C@@]2(C)C[C@H]3O[C@]3(C)CC/C=C(\C)CC[C@H]12,20.2%,14.4%,33.2%,15.1%,31.1%,51.5%
O=C(CNc1nncs1)NO,15.1%,-8.95%,0.3%,1.05%,-1.35%,-1.7%
CC(C)C(=O)/C=C/c1ccc(Cl)cc1,0.95% and -1.3%,-18.9% and -16.6%,-16.1% and -10.2%,-66.7% and -44.9%,-0.75% and -28.1%,-16.9% and -8.65%
NC(=O)c1ccccc1NC(=O)C(=O)C(C(=O)c1ccc(Cl)c(Cl)c1)C1OC(=O)c2ccccc21 (centres undefined),53.2%,46.9%,32.9%,67.5%,57.9%,44.6%
CCCn1c(C)nc2c([N+](=O)[O-])cc(C)cc21,-4.2%,-14.8%,-12.9%,-34.2%,13.4%,-4.8%
CC(=O)c1ccc(O)c(/C=C2\CCOC2=O)c1,8.2%,8.4%,-9%,-3.45%,9.55%,7.7%
COC(C(=O)Nc1ccc(C)cc1)(c1ccccc1)c1ccccc1,7.4%,7.45%,-7.55%,0.65%,12.9%,23.8%

Structure (SMILES),growth inhibition [1],growth inhibition [2],growth inhibition [3],growth inhibition [4],growth inhibition [5],growth inhibition [6]
NC(=O)N/N=C(/Cc1nc2ccc(C(=O)c3ccccc3)cc2[nH]c1=O)C(=O)Nc1ccc(C(F)(F)F)cc1[N+](=O)[O-],-7.85%,7.35%,-7.85%,0.8%,-33.6%,5.05%
Cc1ccc2c(c1)C(C)(C)C(C)(C)C2(C)C,1.5%,-0.8%,-0.05%,0.4%,3.8%,-0.1%
CN(C)C(=O)OC(Cn1cncn1)(Cn1cncn1)c1ccc(Cl)cc1Cl,-29.8%,13%,7.5%,-10.8%,5.1%,-16.8%
COC(=O)CCC(NC(=S)N/N=C(\C)c1ccco1)C(=O)OC (centres undefined),-18.1%,-20.8%,0.25%,26.6%,-5.2%,-16.3%
Clc1ccccc1/C=N\N=C\c1ccco1,8.3%,-14.1%,-9.05%,-40.4%,-11.1%,14.4%
Cc1cc(C)nc(NS(=O)(=O)c2ccc(Nc3c4ccccc4nc4c(C(=O)Nc5ccc(S(=O)(=O)Nc6cc(C)on6)cc5)ccc(Cl)c34)cc2)n1,32.9%,45.1%,23.1%,42.2%,18.9%,41.5%
COc1ccc(NC(C)=O)cc1,24.8%,3.2%,2.7%,13.8%,11.8%,-11.1%
O=C1NC2OCC(O)C(O)C2O1 (centres undefined),4.6%,10.1%,-4.15%,12.4%,22.4%,6.45%
O=c1n(CC2CO2)c(=O)n(CC2CO2)c(=O)n1CC1CO1 (centres undefined),-8.4% and -1.15%,11.6% and 8.65%,19.7% and -18.9%,-25.3% and -6.25%,26.1% and -34%,28.1% and 2.45%
NCC(=O)c1ccc(CCC(=O)O)cc1,3.1%,-0.25%,-0.75%,0.25%,6.3%,2.6%
COc1cccc(N2C(=O)C3c4[nH]c5ccccc5c4C4c5ccccc5CCC4C3C2=O)c1 (centres undefined),-0.1%,4.4%,5.05%,2.95%,-0.6%,20.9%
CCCCCN=C(N)C(N)=NCCCCC,47.8%,8%,24.7%,-31.1%,5.5%,24.9%
CN(C(=O)c1cccc([N+](=O)[O-])c1)C1CCCCC1,2.6%,34.5%,32.6%,-4.7%,22.4%,14.2%
CCCCCCCC(=O)Nc1cccc(O)c1,4.8%,-6.95%,-11.7%,-34.9%,-6.3%,-6.15%
COc1cc(C(=O)N(C)C)cc(OC)c1OC,-1.25%,2.65%,-6.6%,2.25%,-4%,5.5%
CC(=O)Oc1ccc2c(c1)CCC2,9.85%,12.8%,1.4%,8.25%,15.1%,0.1%
C=C[C@]1(C)C=C2CC[C@@H]3[C@](C)(CCC[C@@]3(C)C(=O)O)[C@H]2CC1,14.5%,8.7%,13.8%,-9.05%,-1.9%,29.8%
COc1cc(C(=O)O)cc(I)c1OC,-3.3%,25.1%,3.95%,-15.4%,-4.55%,-8.95%
O=C(O)c1cc([N+](=O)[O-])c(O)c2ccccc12,9.15%,2.8%,6.1%,-22.1%,-16.1%,21.8%
